Screening data from PubChem.
In the library only some 1.7% were active in any assay of this set; here they are far more common.
BJeLR viability = kills HRASV12-expressing BJeLR cells; BJeLR (HRASV12) viability, CellTiter-Glo ATP luminescence, 48 h; inhibition, % (no concentration beside the values); actives 0.17% (n = 300,000); in the data active = inhibition above about 50%
Vc quorum ag-1 = inducers of Vibrio cholerae quorum light production without autoinducers; actives 0.16% (n = 350,000); activation, % at 18.7 µM; V. cholerae BH1578 lux reporter, luminescence, 6 h; in the data active = activation mostly above about 9.7%, no sharp cut-off
SARS 3CLpro inh = SARS-CoV 3CLpro protease inhibition. recombinant SARS-CoV 3CLpro, quenched FRET peptide cleavage. AID 1706. P0C6X7. inhibition, % at 6 µM. actives 0.14% (n = 290,000); in the data active = inhibition above about 12%
MazEF act = increases E. coli MazEF RNase cleavage of RNA | P0AE70 | FAM/BHQ RNA-DNA oligo cleavage fluorescence, 5 h | activation, % at 20 µM | actives 0.32% (n = 350,000); in the data active = activation above about 50%
Target sequence (P0AE70 whole entry, looked up): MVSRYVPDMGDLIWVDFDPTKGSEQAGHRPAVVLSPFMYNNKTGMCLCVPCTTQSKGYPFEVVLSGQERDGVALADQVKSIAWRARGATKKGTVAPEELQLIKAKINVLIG
VHR inh abs = DUSP3 (human) phosphatase inhibition; recombinant VHR phosphatase, pNPP absorbance; inhibition, % at 13.3 µM; AID 1654; P51452; actives 0.52% (n = 290,000); in the data active = inhibition above about 50%
Target sequence (P51452 whole entry, looked up): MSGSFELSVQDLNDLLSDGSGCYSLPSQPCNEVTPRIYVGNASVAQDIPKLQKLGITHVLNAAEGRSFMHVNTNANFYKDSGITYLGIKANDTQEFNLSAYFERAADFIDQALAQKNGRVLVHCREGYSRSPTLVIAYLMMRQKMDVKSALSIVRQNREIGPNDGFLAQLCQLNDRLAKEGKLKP
PfHsp40 yeast = restores yeast growth despite PfHsp40 toxicity | S. cerevisiae expressing PfHsp40, growth rescue, ATP luminescence | actives 0.68% (n = 340,000) | growth rescue, % at 12.5 µM; in the data active = growth rescue above about 28%, passing the limit was not always enough;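 note: yeast W303a lacking pdr1 and pdr3 grown in galactose medium; growth measured after three days at 30 °C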
Vc quorum ag-2 = quorum light induction in BH1578 reporter strain; 620 tested, under 10 active; shares compounds with Vc quorum ag-1; V. cholerae BH1578 lux reporter, luminescence, 6 h; activation, % at 50 µM; call rule not given here
HeLa tox = HeLa cell viability loss at 24 h | CellTiter-Glo ATP luminescence | activity change, negative = cytotoxicity, % at 35 µM | 25 tested, under 10 active | shares compounds with Vc quorum ag-1 | AID 624140;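 active = signal drop with fitted half-maximal concentration at or below twice the highest valid dose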
* marks the source's active call; other numbers are inactive results; i = inactive; x = no result shown; + = active, no number.

SMILES	BJeLR viability	Vc quorum ag-1	SARS 3CLpro inh	MazEF act	VHR inh abs	PfHsp40 yeast	Vc quorum ag-2	others
O=C1C=C(O)c2cccc(O)c2C1=O	x	-0.4	x	-1.8	14.2	0.9	x
O=C(CCCNS(=O)(=O)c1ccc(Cl)c(Cl)c1)NCCc1ccccn1	-12.2	1.3	-0.5	10.5	-0.6	0.3	x
CCOC(=O)c1[nH]c(C(=O)O)c(OC(=O)CC)c1C	7.4	11.1	-1.2	8.4	30.6	-0.7	x
Cc1ccc(NS(=O)(=O)c2ccc(-c3coc(C)n3)cc2)c(Br)c1	8.5	i	-2.5	-2.9	1.6	-0.8	x
Brc1ccc(C2=Nn3c(nnc3-c3n[nH]c4c3CCC4)SC2)cc1	48.2	25.0*	1.2	2.5	-0.8	-0.1	0.5
COc1cc(OC)c(NC(=S)Nc2cccc(C(C)=O)c2)cc1Cl	-0.5	-0.4	1.2	-0.9	27.7	-0.4	x
CCCCN(C=O)c1c(CC)nc2ccc(C(=O)NCCN(C)C)cn12	x	1.2	x	x	x	x	x
Cc1nnc(NC(=O)c2cccc(S(=O)(=O)N3CCc4ccccc43)c2)s1	1.7	18.4	-2.2	-6.3	-5.8	-0.6	0.0
CCCn1nnnc1NCc1ccc(N(CC)CC)cc1	8.7	x	1.5	554.9*	-16.1	-2.4	i	HeLa tox=-3.4
CC(=O)c1ccc(S(=O)(=O)Nc2cccc(-c3ccc4nncn4n3)c2)cc1	4.6	23.3*	-2.3	1.2	24.7	-0.7	0.4
O=C(Cn1cnc(S(=O)(=O)N2CCCCC2)c1)NCc1ccco1	1.7	-5.3	-4.6	5.3	-1.9	-0.4	x
CCCn1nnnc1NCc1ccc(OC)cc1OC	-2.1	+	3.3	-0.5	9.4	-0.3	i
COc1ccc2c(c1)CCC(C)N2S(=O)(=O)c1ccc(C2CNC(=O)C2)cc1 (configuration not stated)	0.2	20.5	1.2	3.7	-0.1	-1.4	0.4
COc1ccc(N(CC(=O)N/N=C/c2cccnc2)S(=O)(=O)c2ccc(C)cc2)cc1OC	-1.8	-1.6	-1.2	3.5	16.5	0.5	x
COc1ccccc1OCC(=O)Nc1cc(Cl)ccc1N1CCCCC1	x	-0.7	x	-8.6	x	-1.0	x
CC(=O)Nc1ccc(-n2cnnn2)cc1	-9.9	-0.1	0.3	1.6	-18.1	0.0	x
Cc1ccccc1OCC(O)COc1ccccc1C	x	i	x	-2.7	x	1.8	x
COc1ccc(NC(=O)COc2cccc3c2CCNC3=O)cc1	-0.1	27.5*	x	-4.6	x	-1.4	3.2
CN(C)CCCn1c(=S)[nH]c2ccccc2c1=O	2.9	-0.3	1.1	-6.1	29.3	-0.3	x
Cc1ccc(NC(=O)c2cc(-n3cnnc3)ccc2Cl)cc1	-4.8	-14.3	-6.2	2.2	-1.0	0.4	x
CCc1cccc(OCC(=O)N(C)CC(=O)Nc2cccc(F)c2)c1	2.7	i	x	-1.1	x	3.2	x
CC(=O)c1c(N2CCC(C(N)=O)CC2)nc(=S)n(-c2ccccc2)c1C	1.3	6.6	-2.4	-3.4	17.3	0.6	0.2
C=C(C)CN(CC)C(=O)CN1C(=O)NC2(CCCc3ccccc32)C1=O (configuration not stated)	1.7	-3.4	2.5	9.5	-5.5	-1.2	x
CC1CCCN(C(=O)Cn2c(-c3nonc3N)nc3ccccc32)C1 (configuration not stated)	-3.0	14.3	3.3	7.0	8.5	-1.2	0.7
Cc1cccc(Oc2nc(-c3ccncc3)nc3ccccc23)c1	-2.8	-0.6	-1.0	-5.3	16.2	15.0	x
SMILES	BJeLR viability	Vc quorum ag-1	SARS 3CLpro inh	MazEF act	VHR inh abs	PfHsp40 yeast	Vc quorum ag-2	others
CC(C)OC(=O)CSc1nnc(CNc2cccc(Cl)c2)n1C	-2.7	-4.5	-3.8	-13.3	22.0	-0.1	x
COc1ccc(N2CCN(C(=O)c3cc(-c4cc(OC)ccc4OC)nc4ccccc34)CC2)cc1	-0.3	i	-3.2	-5.9	33.1	1.2	x
O=C(c1cc(-c2cccs2)nn1-c1ccccc1)N1CCN(S(=O)(=O)c2ccccc2)CC1	-6.0	14.3	x	-13.5	x	0.2	0.0
O=C(NCCOc1ccccc1F)C1CCC(=O)N(CCc2cccc(F)c2)C1 (configuration not stated)	1.4	-0.3	-3.1	-5.4	33.9	1.4	x
O=C(Nc1nnc(C2CC2)s1)c1cccc(S(=O)(=O)N2CCc3ccccc32)c1	2.0	19.2	1.1	-0.5	-8.3	-0.1	0.2
O=C(Nc1cccc(Cl)c1)Nc1ccc(Cl)cn1	-4.2	32.1*	7.4	0.4	0.0	-0.9	-0.6
CCN(C(=O)COc1ncnc2ccc(Br)cc12)C1CCS(=O)(=O)C1 (configuration not stated)	1.8	16.7*	-4.6	5.1	5.0	-0.2	-1.3
O=C(Nc1ccc(F)cc1)Nc1ccc(S(=O)(=O)N2CCCC2)cc1	x	-2.8	x	5.9	x	-0.4	x
Cn1c(Cn2cnc(Cl)c2Cl)nc2ccccc21	-0.4	16.7*	-4.0	8.1	25.9	0.4	0.2
O=c1c2c3c(sc2ncn1Cc1ccc(F)cc1)CCC3	0.6	25.4	3.8	9.6	26.9	0.8	-0.3
CCC(C)n1cnc2c(=O)oc3ccccc3c21 (configuration not stated)	-7.9	114.0*	-3.8	3.3	16.6	0.0	20.9
COc1ccccc1-c1nnc(SCC(=O)NNC(=O)c2ccccc2F)n1C	x	0.0	x	3.2	x	-2.7	x
O=C(NCc1ccc2c(c1)OCO2)C1CCCN1C(=O)Nc1cccc(Cl)c1 (configuration not stated)	2.6	5.6*	0.0	3.8	10.5	0.5	0.1
Cc1ccc(C)c(S(=O)(=O)Nc2ccc(-n3cnnn3)cc2)c1	x	36.7*	x	5.1	x	-0.5	-0.1
C=CCNC(=S)NNC(=O)c1ccc(Br)cc1	7.5	-0.3	1.2	2.7	22.7	-0.1	x
O=S(=O)(Cc1ccc(Cl)cc1)N1CCN(Cc2ccccc2)CC1	x	122.4*	4.2	-0.4	-4.1	-1.2	0.1
COc1ccc(CCNC(=O)CCCn2ncn3c(cc4occc43)c2=O)c(OC)c1	-12.4	i	-4.8	4.4	-14.6	-0.5	x
CCCOC(=O)c1ccc(NC(=O)CCC(=O)OCC)cc1	1.5	12.5	-3.9	3.3	-10.8	-0.3	0.3
CCN(CC)C(=O)Nc1ccc(Br)cc1	5.2	i	0.3	6.6	13.9	-0.2	x
CC(C)c1ccc(C(=O)OCC(=O)c2c(N)n(C)c(=O)n(C)c2=O)cc1	x	-3.2	x	8.9	x	1.1	x
Cc1c(NC(=O)Nc2cccc(C#N)c2)c(=O)n(-c2ccccc2)n1C	4.4	i	-2.7	9.1	5.9	-1.0	x
O=C(CNC(=O)c1cccc(S(=O)(=O)N2CCc3ccccc32)c1)Nc1ccc(F)c(F)c1F	x	12.5	x	-3.3	x	-0.2	5.5
COc1ccc(CNS(=O)(=O)c2ccc(C3CNC(=O)C3)cc2)cc1 (configuration not stated)	1.3	i	-2.3	-7.2	-3.8	-0.1	x
